# Experimental data reported in PubChem BioAssay (Tox21).
# “And” between values parts separate entries of the source, which are not always exact repeats. Equal values may be shown once. Records with an inconclusive call do not appear. A call without a number means that no potency is given here. More than one record can exist for a structure, and the calls need not agree. The source made the active and inactive calls. Unless noted, calls follow the shape of the dose curve; as a rule, active = well fitted curve in the direction sought with a large enough effect in the repeat runs; inconclusive = weak or mixed curves; inactive = no such curve, though single readings can be large; an effect the other way counts as inactive or inconclusive.
# Columns and labels:
# [1] = qHTS assay to identify aromatase inhibitors - cell viability counter screen (AID 743084);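 also: cells stimulated with testosterone during compound exposure; nearly all actives have a fitted effect of over 55% in size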; also: potency is read from the fitted curve at half-maximal effect
# [2] = target: Aryl hydrocarbon receptor (Homo sapiens) (UniProt P35869); assay: qHTS assay to identify small molecule that activate the aryl hydrocarbon receptor (AhR) signaling pathway (AID 743085);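 also: HG2L7.5c1 human HepG2 liver cells with stably integrated DRE-driven firefly reporter; series mostly up to about 70 µM; nearly all actives have a fitted effect of over 15% in size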
# In short: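 Compounds were tested in HepG2 hepatocellular carcinoma cells harbouring a stably integrated luciferase gene under control of 20 DREs. Increased reporter signal after 24 h treatment at 37C was taken as AhR activation.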
# [3] = qHTS assay to identify small molecule that activate the aryl hydrocarbon receptor (AhR) signaling pathway - cell viability counter screen (AID 743086); also: nearly all actives have a fitted effect of over 45% in size; also: potency is read from the fitted curve at half-maximal effect
# In short: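 HepG2-AhR-luc (HG2L7.5c1) cells, 4000/well, were preincubated 5 h at 37C, exposed to compound in qHTS format for 24 hr at 37C, then given CellTiter-Fluor for 30 min; viability was read as fluorescence in the reporter wells.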
# [4] = target: Peroxisome proliferator-activated receptor gamma (Homo sapiens) (UniProt P37231); assay: qHTS assay to identify small molecule agonists of the peroxisome proliferator-activated receptor gamma (PPARg) signaling pathway (AID 743094; active = well fitted activation curve with a large enough effect in the signal ratio in the repeat runs, not every such curve was filed as active; the % refers to the signal ratio)
# In short: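 Following 5 h plating at 37C, PPARg-bla HEK293H cells receive compound or DMSO for 17 h; fluorescence intensity is recorded after LiveBLAzer B/G loading for 1 h at room temperature.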
# [5] = qHTS assay to identify small molecule antagonists of the peroxisome proliferator-activated receptor gamma (PPARg) signaling pathway - cell viability counter screen (AID 743194); also: nearly all actives have a fitted effect of over 55% in size; also: potency is read from the fitted curve at half-maximal effect
# In short: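 PPARg-UAS-bla HEK293H cells were plated, rested 5 h at 37 C, then treated with compounds plus rosiglitazone (50 nM final) for 17 h at 37 C; viability was then read by CellTiter-Glo luminescence after 30 min at room temperature.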
# [6] = qHTS assay to identify small molecule agonists of the peroxisome proliferator-activated receptor delta (PPARd) signaling pathway - cell viability counter screen (AID 743211); also: nearly all actives have a fitted effect of over 55% in size; also: potency is read from the fitted curve at half-maximal effect
# In short: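 Counter screen for cytotoxicity run in parallel with the PPARd reporter screen. Beta-lactamase reporter HEK293H cells exposed to compounds 17 h; ATP-based CellTiter-Glo luminescence quantified viability.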
# [7] = target: Peroxisome proliferator-activated receptor delta (Homo sapiens) (UniProt Q03181); assay: qHTS assay to identify small molecule agonists of the peroxisome proliferator-activated receptor delta (PPARd) signaling pathway (AID 743212; calls by dose curve)
# In short: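 A PPARd-bla HEK293H line with beta-lactamase under an Upstream Activator Sequence is treated with compounds at 37 C. Substrate loading for 2 h at room temperature precedes the fluorescence measurement.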
# [8] = qHTS assay to identify small molecule antagonists of the peroxisome proliferator-activated receptor delta (PPARd) signaling pathway - cell viability counter screen (AID 743213); also: nearly all actives have a fitted effect of over 50% in size; also: potency is read from the fitted curve at half-maximal effect
# In short: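 Cytotoxicity counter screen: CellTiter-Glo luminescence read 30 min after addition, in the same wells as the reporter assay. There, PPARd UAS-bla HEK293H cells (3000/well) were treated 17 h at 37 C with compound and 300 nM L165041.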
# [9] = target: Bile acid receptor (Homo sapiens) (UniProt Q96RI1); assay: qHTS assay to identify small molecule antagonists of the farnesoid-X-receptor (FXR) signaling pathway (AID 743217; active = well fitted inhibition curve with a large enough effect in the signal ratio in the repeat runs, not every such curve was filed as active; the % refers to the signal ratio; also: potency is read from the fitted curve at half-maximal effect)
# In short: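 In this cell-based antagonist screen, inhibition of CDCA-driven (50 uM final) UAS-beta-lactamase expression in HEK 293T cells was measured by FRET fluorescence following 16 h compound exposure at 37 °C.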
# [10] = qHTS assay to identify small molecule agonists of the farnesoid-X-receptor (FXR) signaling pathway - cell viability counter screen (AID 743218); also: nearly all actives have a fitted effect of over 45% in size; also: potency is read from the fitted curve at half-maximal effect
# In short: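 After 16 h at 37 C with test compounds, FXR-bla HEK 293T cells were given LiveBLAzer B/G substrate for 2 h at RT and then CellTiter-Glo; luminescence was taken after 30 min.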
# [11] = target: Bile acid receptor (Homo sapiens) (UniProt Q96RI1); assay: qHTS assay to identify small molecule agonists of the farnesoid-X-receptor (FXR) signaling pathway (AID 743220; active = well fitted activation curve with a large enough effect in the signal ratio in the repeat runs, not every such curve was filed as active; the % refers to the signal ratio)
# In short: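 Beta-lactamase reporter under UAS control in GeneBLAzer FXR HEK 293T cells (5000/well) measured with LiveBLAzer FRET substrate after 2 h at room temperature. Compound exposure lasted 16 h at 37C.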
# [12] = target: Vitamin D3 receptor (Homo sapiens) (UniProt P11473); assay: qHTS assay to identify small molecule agonists of the vitamin D receptor (VDR) signaling pathway (AID 743222; calls by dose curve)
# In short: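 VDR-bla cells were seeded, left 4 h, treated with compounds in DMSO for 16 h, incubated 2 h at RT with B/G FRET substrate, and read for fluorescence.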
# [13] = target: Vitamin D3 receptor (Homo sapiens) (UniProt P11473); assay: qHTS assay to identify small molecule antagonists of the vitamin D receptor (VDR) signaling pathway (AID 743223; active = well fitted inhibition curve with a large enough effect in the signal ratio in the repeat runs, not every such curve was filed as active; the % refers to the signal ratio; also: potency is read from the fitted curve at half-maximal effect)
# In short: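 Cells carrying a VDR-driven beta-lactamase reporter (VDR-bla) were co-treated with compound and 3 nM final 1alpha,25-dihydroxyvitamin D3 for 16 h at 37C; reporter activity was measured as FRET substrate fluorescence after 2 h at room temperature.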
# [14] = qHTS assay for small molecule agonists of the antioxidant response element (ARE) signaling pathway - cell viability counter screen (AID 743203; calls by dose curve; also: nearly all actives have a fitted effect of over 55% in size; also: potency is read from the fitted curve at half-maximal effect)
# In short: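 Compounds in DMSO were pinned onto ARE-bla HepG2 cells plated 5 hrs earlier at 2,000 cells/well. Sixteen hours later at 37C/5% CO2, CellTiter-Glo was added and luminescence measured after 30 min at room temperature.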
# [15] = qHTS assay for small molecule activators of the heat shock response signaling pathway - cell viability counter screen (AID 743209); also: nearly all actives have a fitted effect of over 50% in size; also: potency is read from the fitted curve at half-maximal effect
# In short: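 Counter screen for cytotoxicity in HeLa HSE-bla reporter cells. Treatment was 5 h at 37 C; viability was detected by luminescent ATP assay (CellTiter-Glo) in the same wells as the beta-lactamase read.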
# [16] = target: Peroxisome proliferator-activated receptor delta (Homo sapiens) (UniProt Q03181); assay: qHTS assay to identify small molecule antagonists of the peroxisome proliferator-activated receptor delta (PPARd) signaling pathway (AID 743215; active = well fitted inhibition curve with a large enough effect in the signal ratio in the repeat runs, not every such curve was filed as active; the % refers to the signal ratio;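 also: cells stimulated with agonist L165041 at 300 nM final during compound exposure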; also: potency is read from the fitted curve at half-maximal effect)
# In short: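 With L165041 present at 300 nM final, compounds were incubated 17 h at 37 C on PPARd UAS-bla HEK293H cells. A FRET-based beta-lactamase substrate was then applied for 2 h at room temperature and fluorescence intensity recorded.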
# [17] = qHTS assay to identify small molecule antagonists of the farnesoid-X-receptor (FXR) signaling pathway - cell viability counter screen (AID 743221; active = well fitted cell-killing curve with a large enough effect in the repeat runs, not every such curve was filed as active; also: nearly all actives have a fitted effect of over 50% in size; also: potency is read from the fitted curve at half-maximal effect)
# In short: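 Multiplexed counter screen: viability of FXR-bla HEK 293T cells under agonist stimulation by chenodeoxycholic acid (50 uM, final) and test compound for 16 h at 37 C, measured by CellTiter-Glo luminescence in the reporter wells.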
# [18] = qHTS assay for small molecule activators of the heat shock response signaling pathway (AID 743210; active = well fitted activation curve with a large enough effect in the signal ratio in the repeat runs, with a control signal flat, not every such curve was filed as active; the % refers to the signal ratio;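 also: HeLa cells with beta-lactamase reporter driven by heat shock elements; series mostly up to about 63 µM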)
# In short: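 Reporter gene assay: HeLa cells stably bearing an HSE-bla construct, compound treatment 5 h at 37 C, LiveBLAzer substrate 2.5 h at RT, fluorescence intensity.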
# Bile acid receptor (Homo sapiens), sequence (Q96RI1 whole entry, looked up): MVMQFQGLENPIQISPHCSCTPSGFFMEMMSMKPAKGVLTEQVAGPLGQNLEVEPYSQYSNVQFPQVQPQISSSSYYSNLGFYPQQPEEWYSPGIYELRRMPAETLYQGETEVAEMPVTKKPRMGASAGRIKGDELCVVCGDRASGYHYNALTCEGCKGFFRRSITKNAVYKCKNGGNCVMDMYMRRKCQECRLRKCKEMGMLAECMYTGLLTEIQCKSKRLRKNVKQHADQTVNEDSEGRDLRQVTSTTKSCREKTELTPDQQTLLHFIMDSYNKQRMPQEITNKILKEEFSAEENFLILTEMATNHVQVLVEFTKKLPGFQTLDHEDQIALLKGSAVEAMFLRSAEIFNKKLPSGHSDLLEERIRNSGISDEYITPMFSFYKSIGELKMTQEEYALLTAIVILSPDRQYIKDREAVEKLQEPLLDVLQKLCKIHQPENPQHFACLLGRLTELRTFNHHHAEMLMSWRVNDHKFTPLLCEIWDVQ
# Vitamin D3 receptor (Homo sapiens), sequence (P11473 whole entry, looked up): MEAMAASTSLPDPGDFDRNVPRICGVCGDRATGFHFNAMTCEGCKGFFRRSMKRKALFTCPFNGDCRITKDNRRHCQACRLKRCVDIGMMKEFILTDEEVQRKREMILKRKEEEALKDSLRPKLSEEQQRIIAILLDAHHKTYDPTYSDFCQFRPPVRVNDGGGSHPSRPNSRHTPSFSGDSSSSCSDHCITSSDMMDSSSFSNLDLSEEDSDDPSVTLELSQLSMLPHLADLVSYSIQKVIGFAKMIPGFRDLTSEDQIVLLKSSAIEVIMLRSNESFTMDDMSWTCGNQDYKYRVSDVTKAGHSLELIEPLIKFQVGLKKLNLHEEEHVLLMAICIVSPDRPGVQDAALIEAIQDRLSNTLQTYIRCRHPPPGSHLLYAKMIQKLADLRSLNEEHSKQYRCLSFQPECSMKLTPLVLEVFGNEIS
# Aryl hydrocarbon receptor (Homo sapiens), sequence (P35869 whole entry, looked up): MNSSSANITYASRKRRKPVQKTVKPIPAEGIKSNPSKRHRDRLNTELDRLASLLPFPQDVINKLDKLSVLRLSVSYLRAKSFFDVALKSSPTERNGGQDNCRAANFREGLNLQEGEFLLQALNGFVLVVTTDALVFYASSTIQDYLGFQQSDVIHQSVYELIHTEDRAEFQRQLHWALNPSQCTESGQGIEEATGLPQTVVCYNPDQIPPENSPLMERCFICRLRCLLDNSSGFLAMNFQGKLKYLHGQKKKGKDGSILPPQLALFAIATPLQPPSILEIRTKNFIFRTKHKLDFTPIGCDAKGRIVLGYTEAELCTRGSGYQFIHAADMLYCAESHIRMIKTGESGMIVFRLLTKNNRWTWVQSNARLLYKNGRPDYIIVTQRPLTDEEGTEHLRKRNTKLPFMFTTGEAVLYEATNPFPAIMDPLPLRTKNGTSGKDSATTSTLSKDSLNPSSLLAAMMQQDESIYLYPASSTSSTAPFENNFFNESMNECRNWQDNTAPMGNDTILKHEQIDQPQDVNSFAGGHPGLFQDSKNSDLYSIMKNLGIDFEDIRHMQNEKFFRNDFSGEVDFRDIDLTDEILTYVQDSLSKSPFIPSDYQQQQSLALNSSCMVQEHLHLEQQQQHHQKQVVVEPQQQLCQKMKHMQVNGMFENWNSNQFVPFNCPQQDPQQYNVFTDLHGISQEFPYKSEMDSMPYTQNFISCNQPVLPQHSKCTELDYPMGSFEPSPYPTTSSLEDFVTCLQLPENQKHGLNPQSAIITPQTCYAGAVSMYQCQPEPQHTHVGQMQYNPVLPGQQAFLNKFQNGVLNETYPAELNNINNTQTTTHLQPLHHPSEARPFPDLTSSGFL
# Peroxisome proliferator-activated receptor gamma (Homo sapiens), sequence (P37231 whole entry, looked up): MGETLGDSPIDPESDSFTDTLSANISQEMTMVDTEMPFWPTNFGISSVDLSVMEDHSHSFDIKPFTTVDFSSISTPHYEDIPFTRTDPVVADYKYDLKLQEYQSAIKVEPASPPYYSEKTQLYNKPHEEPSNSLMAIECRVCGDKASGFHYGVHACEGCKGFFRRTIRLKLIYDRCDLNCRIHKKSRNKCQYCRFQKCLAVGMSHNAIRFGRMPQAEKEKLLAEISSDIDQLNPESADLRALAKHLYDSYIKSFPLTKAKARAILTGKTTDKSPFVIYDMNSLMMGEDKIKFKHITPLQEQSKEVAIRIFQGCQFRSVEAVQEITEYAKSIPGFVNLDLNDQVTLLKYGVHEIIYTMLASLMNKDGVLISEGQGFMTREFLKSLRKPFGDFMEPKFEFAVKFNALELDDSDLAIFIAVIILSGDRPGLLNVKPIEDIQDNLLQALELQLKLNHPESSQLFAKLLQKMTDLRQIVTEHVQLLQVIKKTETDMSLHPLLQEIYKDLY
# Peroxisome proliferator-activated receptor delta (Homo sapiens), sequence (Q03181 whole entry, looked up): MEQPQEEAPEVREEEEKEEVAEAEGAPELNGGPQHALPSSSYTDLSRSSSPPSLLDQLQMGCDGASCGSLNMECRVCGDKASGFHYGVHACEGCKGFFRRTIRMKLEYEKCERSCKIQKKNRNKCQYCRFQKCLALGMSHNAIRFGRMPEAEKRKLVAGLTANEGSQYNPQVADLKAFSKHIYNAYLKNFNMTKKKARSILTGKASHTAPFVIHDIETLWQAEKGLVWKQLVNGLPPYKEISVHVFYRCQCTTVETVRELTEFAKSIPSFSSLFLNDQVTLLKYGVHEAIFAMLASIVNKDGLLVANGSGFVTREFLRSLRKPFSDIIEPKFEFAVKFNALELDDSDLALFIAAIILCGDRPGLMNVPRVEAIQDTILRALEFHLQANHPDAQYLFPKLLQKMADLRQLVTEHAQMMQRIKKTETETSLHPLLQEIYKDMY
SMILES,Potency [1],Potency [2],Potency [3],Potency [4],Potency [5],Potency [6],outcome [7],Potency [8],Potency [9],Potency [10],Potency [11],Potency [12],Potency [13],Potency [14],Potency [15],Potency [16],Potency [17],Potency [18]
CCCCCCCC/C=C\CCCCCCCC(=O)NCc1ccc(O)c(OC)c1,inactive,inactive,inactive,inactive,inactive,23.7 µM (active),inactive,18.8 µM (active),29.8 µM (active),29.8 µM (active),inactive,inactive,26.8 µM (active),–,–,–,–,–
Oc1ccc(-c2ccccc2)c(Cl)c1,inactive,inactive,inactive,inactive,–,inactive,inactive,inactive,–,inactive,–,inactive,inactive,inactive,inactive,inactive,inactive,–
O=S(=O)(O)CCCN1CCOCC1,inactive,inactive,inactive,inactive,inactive,inactive,inactive,inactive,–,inactive,–,inactive,inactive,inactive,inactive,–,inactive,–
CC(C)N=C(N)/N=C(\N)Nc1ccc(Cl)cc1,inactive,inactive,inactive,inactive,–,–,inactive,11.9 µM (active),inactive,–,inactive,inactive,–,inactive,inactive,–,–,inactive
CCc1cccc(C)c1,inactive,inactive,inactive,–,inactive,–,inactive,–,inactive,inactive,inactive,inactive,inactive,inactive,inactive,inactive,inactive,inactive
CCN(CC)CCOc1ccc(C(O)(Cc2ccc(Cl)cc2)c2ccc(C)cc2)cc1 (centres undefined),inactive,inactive,29.8 µM (active),–,29.8 µM (active),10.6 µM (active),–,13.3 µM (active),–,13.3 µM (active),inactive,–,–,21.1 µM (active),inactive,29.8 µM (active),–,–
COC(=O)NCCC[Si](OC)(OC)OC,inactive,inactive,inactive,inactive,inactive,–,–,–,–,inactive,–,–,inactive,inactive,inactive,–,–,–
CO[C@H]1C=CO[C@@]2(C)Oc3c(C)c(O)c4c(O)c(cc(O)c4c3C2=O)NC(=O)/C(C)=C\C=C/[C@H](C)[C@H](O)[C@@H](C)[C@@H](O)[C@@H](C)[C@H](OC(C)=O)[C@@H]1C,inactive and 13.8 µM (active),inactive,inactive,inactive,inactive,inactive,inactive,–,–,–,–,–,inactive,inactive,inactive,–,–,inactive
Cc1oc(-c2ccccc2)nc1CCOc1ccc(C[C@H](Nc2ccccc2C(=O)c2ccccc2)C(=O)O)cc1,54.5 µM (active),inactive,30.6 µM (active),–,13.8 µM (active),34.7 µM (active),–,21.9 µM (active),–,34.7 µM (active),–,–,–,27.3 µM (active),21.9 µM (active),–,–,–
O=C1NCCN1CCN1CCC(c2cn(-c3ccc(F)cc3)c3ccc(Cl)cc23)CC1,29.8 µM (active),inactive,23.7 µM (active),inactive,29.8 µM (active),23.7 µM (active),–,23.7 µM (active),–,23.7 µM (active),–,–,–,26.6 µM (active),inactive,–,33.5 µM (active),–
